Results on 14 molecules are retold here after the supplement of paper PMC13094657.

For assay [1], the system named is MDA-MB-231. Nature of the assay: cell viability relative to vehicle unstimulated control (fraction); higher = more viable cells. The following applies: pre-treatment time: 18 h then 24 h IFNg/TNF.
The subject of assay [2] is MDA-MB-231. Briefly: kynurenine production, fold change vs DMSO IFNg/TNF control; higher = more kynurenine produced (less inhibition). To be noted: pre-treatment time: 18 h then 24 h IFNg/TNF. The gist of the method: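 In 96-well plates, MDA-MB-231 cells (7 × 10^4/well) were given 24 h to settle, pre-treated for 18 h with each natural product in 0.1% DMSO, and stimulated for 24 h with IFNγ (1 U/ml) and TNF (6.25 ng/ml) at 37°C. Supernatants were processed with trichloroacetic acid and p-dimethylaminobenzaldehyde and read at 492 nm against 0–100 μM standards. In the first screening round, kynurenine production, as fold change over same-plate cytokine-stimulated vehicle wells, was averaged over duplicate plates.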

SMILES strings stand for the structures. ± gives the standard deviation of the averaged measurements.
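Throughout, for cell viability relative to vehicle unstimulated control: viability of the cells left after supernatant collection, read with Deep Blue dye added for 4 h, as absorbance at 570 nm minus 600 nm.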

Turning to `CC(C)=CCC[C@](C)(O)[C@H]1CC[C@]2(C)[C@@H]1[C@H](O)C[C@@H]1[C@@]3(C)CC[C@H](O)C(C)(C)[C@@H]3[C@@H](O[C@@H]3O[C@H](CO)[C@@H](O)[C@H](O)[C@H]3O[C@@H]3O[C@@H](C)[C@H](O)[C@@H](O)[C@H]3O)C[C@]12C` [Ginsenoside Rg2] (compound dose: 10 uM), the cell viability with MDA-MB-231 [1] worked out at 1.01 ± 0.095. Moreover, in the assay with MDA-MB-231 [2], the kynurenine production worked out at 0.974 ± 0.061.
Turning to `CC(C)(O[C@@H]1O[C@H](CO)[C@@H](O)[C@H](O)[C@H]1O)[C@@H]1CC[C@](C)([C@H]2[C@@H](O)C[C@@]3(C)[C@@H]4C[C@H](O)[C@H]5C(C)(C)[C@@H](O[C@@H]6OC[C@@H](O)[C@H](O)[C@H]6O)CC[C@@]56C[C@@]46CC[C@]23C)O1` [Isoastragaloside IV] (compound dose: 10 uM), the cell viability in the assay with MDA-MB-231 [1] turned out to be 0.924 ± 0.083. The kynurenine production in the assay on MDA-MB-231 [2] amounted to 1.23 ± 0.33.
Consider `C/C=C(/C)C(=O)O[C@H]1[C@H](O)[C@]2(COC(C)=O)[C@H](O)C[C@]3(C)C(=CC[C@@H]4[C@@]5(C)CC[C@H](O[C@@H]6O[C@H](C(=O)O)[C@@H](O[C@@H]7O[C@H](CO)[C@@H](O)[C@H](O)[C@H]7O)[C@H](O)[C@H]6O[C@@H]6O[C@H](CO)[C@@H](O)[C@H](O)[C@H]6O)[C@](C)(CO)[C@@H]5CC[C@]43C)[C@@H]2CC1(C)C` [Isoescin IB] (compound dose: 10 uM), for which, in the assay with MDA-MB-231 [1], the cell viability worked out at 1.08 ± 0.074. For the same molecule, in the assay with MDA-MB-231 [2], the kynurenine production was determined as 0.802 ± 0.12.
In the case of `C[C@@H]1O[C@@H](O[C@H]2[C@H](O[C@H]3CC[C@]4(C)[C@H]5CC=C6[C@@H]7CC(C)(C)CC[C@]7(C(=O)O)CC[C@@]6(C)[C@]5(C)CC[C@H]4C3(C)C)OC[C@H](O[C@@H]3O[C@H](CO)[C@@H](O)[C@H](O)[C@H]3O)[C@@H]2O)[C@H](O)[C@H](O)[C@H]1O` [Hederacolchiside A1] (compound dose: 10 uM), the cell viability in the assay with MDA-MB-231 [1] came to 0.221 ± 0.013. Moreover, in the assay with MDA-MB-231 [2], the kynurenine production amounted to 0.396 ± 0.15.
The like results for `CCCCC/C=C\C=C\C(=O)O[C@H]1C(C)=C[C@]23C(=O)[C@@H](C=C(CO)[C@@H](O)[C@]12O)[C@H]1[C@@H](C[C@H]3C)C1(C)C` [3-O-(2'E,4'ZDecadienoyl) ingenol] (compound dose: 10 uM) were, in that order, 1 ± 0.09 and 1.022 ± 0.0084.
In the case of `CC(C)=CCC[C@](C)(O[C@@H]1O[C@H](CO[C@@H]2O[C@H](CO)[C@@H](O)[C@H](O)[C@H]2O)[C@@H](O)[C@H](O)[C@H]1O)[C@H]1CC[C@]2(C)[C@@H]1[C@H](O)C[C@@H]1[C@@]3(C)CC[C@H](O[C@@H]4O[C@H](CO)[C@@H](O)[C@H](O)[C@H]4O[C@@H]4O[C@H](CO)[C@@H](O)[C@H](O)[C@H]4O[C@@H]4OC[C@@H](O)[C@H](O)[C@H]4O)C(C)(C)[C@@H]3CC[C@]12C` [Notoginsenoside Fa] (compound dose: 10 uM), the cell viability in the assay on MDA-MB-231 [1] is 1.21 ± 0.15. The kynurenine production with MDA-MB-231 [2] stood at 1.06 ± 0.13.
Consider `O=c1c(O)c(-c2ccc(O)cc2)oc2cc(O)cc(O)c12` [Kaempferol] (compound dose: 10 uM), for which the cell viability in the assay on MDA-MB-231 [1] was 0.969 ± 0.079. Further, in the assay on MDA-MB-231 [2], the kynurenine production stood at 0.672 ± 0.023.
As to `C[C@@H]1O[C@@H](O[C@H]2[C@H](O[C@H]3[C@H](O[C@H]4CC[C@]5(C)[C@H]6CC=C7[C@@H]8CC(C)(C)CC[C@]8(C(=O)O)CC[C@@]7(C)[C@]6(C)CC[C@H]5C4(C)C)OC[C@H](O)[C@@H]3O)O[C@H](CO)[C@@H](O)[C@@H]2O)[C@H](O)[C@H](O)[C@H]1O` [Raddeanin A] (compound dose: 10 uM), the cell viability in the assay on MDA-MB-231 [1] was determined as 0.0234 ± 0.033. In addition, the kynurenine production in the assay with MDA-MB-231 [2] amounted to 0.116 ± 0.011.
As to `C[C@H](C[C@H](O)[C@H]1OC1(C)C)C1=C2C[C@H](O)[C@H]3[C@@]4(C)CCC(=O)C(C)(C)[C@@H]4CC[C@]3(C)[C@@]2(C)CC1` [Alisol B] (compound dose: 10 uM), in the assay on MDA-MB-231 [1], the cell viability was determined as 0.865 ± 0.13. Also, in the assay with MDA-MB-231 [2], the kynurenine production amounted to 1.0307 ± 0.00045.
Consider `CC(/C=C/C=C(\C)C(=O)O[C@@H]1O[C@H](CO)[C@@H](O)[C@H](O)[C@H]1O)=C\C=C\C=C(C)\C=C\C=C(/C)C(=O)O[C@@H]1O[C@H](CO[C@@H]2O[C@H](CO)[C@@H](O)[C@H](O)[C@H]2O)[C@@H](O)[C@H](O)[C@H]1O` [Crocin II] (compound dose: 10 uM), for which the cell viability in the assay on MDA-MB-231 [1] was determined as 0.987 ± 0.09. In the assay on MDA-MB-231 [2], the kynurenine production was 0.907 ± 0.13.
For the molecule `C[C@@H]1O[C@@H](O[C@H]2[C@H](OC(=O)[C@]34CCC(C)(C)C[C@H]3C3=CC[C@@H]5[C@@]6(C)C[C@H](O)[C@H](O[C@@H]7O[C@H](CO)[C@@H](O)[C@H](O)[C@H]7O)C(CO)(CO)[C@@H]6CC[C@@]5(C)[C@]3(C)C[C@H]4O)OC[C@H](O)[C@@H]2O)[C@H](O)[C@H](O)[C@H]1O[C@@H]1OC[C@@H](O)[C@H](O)[C@H]1O` [Deapioplatycodin D] (compound dose: 10 uM), the cell viability in the assay with MDA-MB-231 [1] stood at 0.93 ± 0.031. In addition, the kynurenine production in the assay on MDA-MB-231 [2] was 0.643 ± 0.13.
With `C=CC(=C)CCC=C(C)CCC=C(C)C` [(E)-β-Farnesene] (compound dose: 10 uM), the cell viability in the assay with MDA-MB-231 [1] came out at 0.977 ± 0.015. In addition, in the assay with MDA-MB-231 [2], the kynurenine production is 0.723 ± 0.27.
As for `C=C1CC[C@@H]2[C@](C)(CO)[C@H](O)CC[C@@]2(C)[C@H]1C/C=C1\C=COC1=O` [Dehydroandrographolide] (compound dose: 10 uM), in the assay on MDA-MB-231 [1], the cell viability was 0.984 ± 0.032. The kynurenine production in the assay with MDA-MB-231 [2] worked out at 0.754 ± 0.058.
As for `C[C@@]12C[C@@]3(O)O[C@@H](O1)[C@]1(COC(=O)c4ccccc4)[C@H]3C[C@@]12O[C@@H]1O[C@H](CO)[C@@H](O)[C@H](O)[C@H]1O` [Paeoniflorin] (compound dose: 10 uM), the cell viability in the assay with MDA-MB-231 [1] was 1.03 ± 0.16. In addition, in the assay with MDA-MB-231 [2], the kynurenine production came out at 1.34 ± 0.27.
